# HPGD inh: inhibitors of human 15-hydroxyprostaglandin dehydrogenase (HPGD) | P15428 | purified HPGD, NADH fluorescence kinetic, PGE2 substrate | Potency, µM, for the others: at the top dose activity change, negative = inhibition, hits mostly inhibitors | 150,000 tested, 4.3% active; further: potency means the concentration at half of the fitted maximal effect
#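 NADH formation kinetics: reaction with 30 uM PGE2 and 1 mM NAD+ (final), 20 nM enzyme, Tris-HCl pH 8 with Tween 20, after 15 min compound preincubation at room temperature. Fluorescence change, last versus first of five reads.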
# ALDH1A1 inh: blocks purified human ALDH1A1 activity; Purified ALDH1A1, NADH fluorescence, propionaldehyde substrate; Potency, µM (titrated, usually from 75.3 µM), for inactives: top-dose activity, negative = inhibition, usual class: inhibitors; 220,000 tested, 7.3% active;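 further: potency means the concentration at half of the fitted maximal effect; plate controls were no enzyme wells and a reference inhibitor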
# Target sequence (P00352 whole entry, looked up): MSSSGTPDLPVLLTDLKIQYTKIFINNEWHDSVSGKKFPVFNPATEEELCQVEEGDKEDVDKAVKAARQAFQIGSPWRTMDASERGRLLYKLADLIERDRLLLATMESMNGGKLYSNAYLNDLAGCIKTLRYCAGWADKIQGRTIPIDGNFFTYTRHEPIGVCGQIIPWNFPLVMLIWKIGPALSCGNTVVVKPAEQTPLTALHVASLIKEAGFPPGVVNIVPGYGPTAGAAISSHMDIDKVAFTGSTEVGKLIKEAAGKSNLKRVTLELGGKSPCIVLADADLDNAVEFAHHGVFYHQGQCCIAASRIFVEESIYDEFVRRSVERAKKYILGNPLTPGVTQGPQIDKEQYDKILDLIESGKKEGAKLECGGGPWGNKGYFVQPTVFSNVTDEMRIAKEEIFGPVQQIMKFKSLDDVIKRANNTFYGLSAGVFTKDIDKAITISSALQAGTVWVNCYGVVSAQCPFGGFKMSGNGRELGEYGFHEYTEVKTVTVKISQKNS
# PNC assembly inh: inhibitors of perinucleolar compartment assembly; 140,000 tested, 3.1% active; PC3M PTB-GFP, PNC prevalence imaging, 16 h; stronger effect = lower value; activity change (PNC), negative = inhibition, % at 10 µM;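 active means readout at or below -70, meaning at least 70% loss of cells showing the perinucleolar compartment, a nuclear body marking cancer cells; inconclusive means readout between -30 and a set limit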;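 further: plate controls were DMSO wells for no effect and camptothecin positive control wells for full effect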
#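 PC3M cells stably expressing PTB-GFP, 750–1000 cells/well, treated 16 h at 37 °C with compound (23 nl of library stock), in duplicate. After paraformaldehyde fixation and Hoechst stain, imaged at 20x; PNC prevalence scored by image analysis.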
# The depositor's hits bear a star; ? = inconclusive; nt = not tested or not shown; [ ] = another dose, or the depositor's remark. Compounds with a hit are over-represented: about 11% of the library has one in this group of screens. Unless noted, the call rests on the fitted dose curve; in most records, active means well fitted inhibition curve with a large enough effect (not every such curve was filed as active); inconclusive means small, poorly fitted or top-dose-only effect, or another doubt; inactive means no such curve, though single readings can be large or run the other way. Unless noted, on the % scale 0 is the no-effect control and ±100 the full control effect.
SMILES,HPGD inh,ALDH1A1 inh,PNC assembly inh
N#CC1=C2SCN(Cc3ccco3)CN2C(=O)CC1c1c(F)cccc1Cl (stereo not given),17.8µM*,8.91µM*,18.0
COc1ccccc1NC(=O)c1ccc(CSc2ncccn2)cc1,nt,-7.2%,nt
CC=C(/C(=C/C)c1ccc(O)cc1)c1ccc(O)cc1,-16.9%,-9.1%[20.9 µM],nt
COc1ccc(C(=O)NCc2nnc(SCC(=O)Nc3nc4ccccc4s3)o2)cc1OC,-7.9%,3.2%,13.6
COc1ccc(/C=C/C(=O)NC(=S)NNC(=O)c2cccnc2)cc1OC,31.6µM*,4.0%,-9.1
CCCCN(CC)CCNC(=O)c1cc2c(C)nc3ccccc3c2o1,-8.8%,0.0%,?
COc1ccc(OC(=O)CN2C(=O)C3C4CCC(C4)C3C2=O)cc1 (stereo not given),0.4%,-8.7%,?
Oc1ccc(N=Cc2ccc(O)c(O)c2)cc1,28.2µM*,12.6µM*,194.1
COc1ccc(CC2NCCC3(O)CCCCC23)cc1 (stereo not given),-18.8%,15.8µM*,-6.9
O=[N+]([O-])c1ccc(Nc2nc3ccccc3s2)cc1,-29.1%,1.41µM*,nt
CCOc1ccc(C(=O)CC(Sc2ccc(C)cc2)C(=O)O)cc1 (stereo not given),nt,1.58µM*,nt
COc1ccccc1Oc1cc(-n2nc(C)cc2C)ncn1,-4.8%,?,101.0
Cc1ccc(SCC(=O)NC(=O)Nc2ccc3c(c2)OCCO3)c(C)c1,-1.1%,9.7%,?
C/C(=N\OC(=O)c1ccccc1F)c1nccs1,-11.4%,-4.2%,-0.7
CC(=O)[C@]1(O)CC[C@@H]2[C@H]3C[C@@H](C)C4=CC(=O)CC[C@@]4(C)C3[C@@H](O)C[C@]21C (stereo not given in full),-18.2%,?,nt
COc1cc(OC)cc(C(=O)N[C@H](C(=O)Nc2cc(C)cc(C)c2)C(C)C)c1,nt,11.8%,nt
Cc1cc(C)nc(N=Nc2c(O)n(Cc3ccc(Cl)cc3)c3ccccc23)n1,-5.5%,-2.2%,2.1
Cc1cccc(NC(=O)c2ccccc2Br)n1,25.1µM*,?,57.1
CN(c1ccc(C(=O)NC2CC2)cc1)S(=O)(=O)c1ccccc1,12.6µM*,13.8%,8.6
Cc1cc(/C=C2\SC(=Nc3ccc(F)cc3)NC2=O)c(C)n1-c1ccc(S(N)(=O)=O)cc1,-10.4%,?,-99.1*
O=C(CCc1ccccn1)N1CCCC(CNS(=O)(=O)c2cccs2)C1 (stereo not given),nt,-5.8%,nt
CCOC(=O)C1=C(Cc2ccc(OC)cc2)C(=O)c2ccccc2C1=O,31.6µM*,?,-20.6
COc1ccc(Nc2ccc3c(c2)=NC2(CCCCC2)[N+]=3[O-])cc1,-16.4%,3.55µM*,13.4
CC1(C)CC(=O)C(C=NCCN2CCN(CCc3ccccc3)CC2)=C(O)C1,-2.2%,-5.9%,27.7
CCOC(=O)C1(Cc2ccccc2C(F)(F)F)CCN(CCCn2cccn2)CC1,nt,-3.9%,nt
SMILES,HPGD inh,ALDH1A1 inh,PNC assembly inh
O=C1C2C(C(=O)N1/N=C/c1ccc(N3CCCCC3)o1)C1C=CC2C12CC2 (stereo not given),-16.7%,8.91µM*,-24.1
CCOC(=O)c1c(-c2ccco2)csc1NC(=O)CSc1nnc(N)s1,-17.9%,?,50.8
CC1CCC2C(=O)N(c3ccc(Cc4ccncc4)cc3)C(=O)C2C1 (stereo not given),nt,4.7%,nt
Oc1c(Br)cc(Br)cc1/C=N/NC(=S)N[C@H]1CC2C=CC1C2 (stereo not given in full),nt,12.6µM*,nt
CC(C)c1ccc(NC(=O)COc2nncc3ccccc23)cc1,nt,?,11.1
C=CCn1c(SCc2csc(C)n2)nc2sc3c(c2c1=O)CCCCC3,-6.1%,22.4µM*,-19.5
COc1ccccc1-c1cc(C(F)(F)F)n2ncc(S(=O)(=O)c3ccccc3)c2n1,?,?,-23.7
O=C(/C=C/c1ccccc1)N1CCN(c2c(Cl)cccc2[N+](=O)[O-])CC1,14.1µM*,?,?
Clc1ccc(-c2n[nH]c3c2CCC3)c(Cl)c1,7.08µM*,8.9%,-1.6
CC(C)[C@@H](CC(=O)N[C@@H]1CCCC[C@H]1C(=O)N[C@H](CC(=O)N[C@@H](CCC(=O)O)CC(=O)O)Cc1ccccc1)NC(=O)C[C@H](Cc1c[nH]c2ccccc12)NC(=O)[C@@H]1CNCC[C@H]1N,-6.8%,-13.0%,nt
O=C(CN(Cc1ccccc1)C(=O)CSc1nnc(COc2ccccc2)o1)NC1CCCC1,?,?,-10.7
CCCC1(C(=O)OC)C=C2C(=C(c3ccccc3)C(=O)C2C)CN1 (stereo not given),-19.2%,?,nt
O=C(CC1C(=O)NCCN1C(=O)Nc1ccccc1)Nc1ccc(F)cc1 (stereo not given),nt,3.5%,nt
CCOC(=O)/C(N=Nc1sc(C(=O)OC)c(C)c1C(=O)OCC)=C(\O)CCl,-17.2%,?,-26.2
Cc1cccc(NC(=O)c2onc3c2CCCC3)c1C,-11.9%,-7.9%,-27.3
N=C(N)SCc1ccccn1,-16.2%,6.7%,-91.0*
CCCN(C#N)c1nc(NCC)nc(NC(C)C)n1,-4.7%,10µM*,-2.7
COc1ccc(CNC(=O)C(C)Sc2ccc(C)cc2)cc1 (stereo not given),nt,14.1µM*,nt
COc1ccc(-c2ccc(=O)n(CC(=O)NC3CCc4ccccc43)n2)cc1OC (stereo not given),nt,-1.6%,nt
C=CCOc1ccc(/C=N/N2C(=O)C(CC(=O)Nc3ccc(F)cc3F)SC2=NC)cc1 (stereo not given),-22.7%,?,?
CCNc1cccc2c1C(=O)N(C)C2=O,-0.9%,2.0%,-1.0
CC(=O)Nc1cc(N2C(=O)CCC2=O)ccc1Cl,1.8%,7.7%,-82.0*
CCOc1ccc2nc(SCC(=O)NC(=O)NCc3ccco3)sc2c1,-22.7%,5.1%,32.3
CCOC(=O)c1c(C)c(C(=O)NCc2ccc3c(c2)OCO3)c(C)n1CC,-16.3%,?,40.8
COc1cc(C2Nc3ccc4ncccc4c3C3=C2C(=O)CCC3)cc(OC)c1O (stereo not given),-8.5%,-2.9%,46.4
SMILES,HPGD inh,ALDH1A1 inh,PNC assembly inh
Cc1onc(-c2c(Cl)cccc2Cl)c1C(=O)NC(C)(C)CO,-2.7%,12.3%,-0.5
O=C(/C=C/c1ccco1)N1CCN(S(=O)(=O)/C=C/c2ccccc2)CC1,nt,7.94µM*,nt
Cc1cccc(CSCc2ccc(C(=O)NCC3CCCO3)o2)c1 (stereo not given),nt,4.3%,nt
CCCn1c(=O)c2[nH]c(-c3ccccc3)nc2n(CCC)c1=O,-19.8%,-10.0%,nt
CCOc1ccccc1OCCC(=O)OCC(=O)c1ccc[nH]1,nt,7.2%,nt
CC(=O)Nc1ccc(NC(=O)C(C)OC(=O)CNS(=O)(=O)c2cccc(Cl)c2)cc1 (stereo not given),nt,7.9%,nt
COc1cc(/C=N/NC(=O)CC23CC4CC(CC(C4)C2)C3)cc(Br)c1OCC(=O)N(C)C,-11.7%,?,32.3
O=C(COc1ccccc1-c1ccccc1)N/N=C/c1ccccn1,nt,-4.1%,nt
COc1ccc(C(=O)NC(=S)Nc2ccc(NC(=O)c3ccco3)cc2)cc1[N+](=O)[O-],-7.3%,-15.4%,-14.9
COc1cccc(NC(=S)N2CCN(c3ccc([N+](=O)[O-])cc3)CC2)c1,nt,7.94µM*,nt
CN=C(c1ccco1)n1c(=S)nc(-c2ccco2)n(C)c1=S,?,10µM*,-16.0
CCC(=O)NC(=S)Nc1ccccc1C(=O)NC1CCCCC1,-3.2%,-6.7%,27.1
CC1CC[C@@]2(OC1)OC1CC3C4CC=C5CC(O)CC[C@@]5(C)C4CC[C@]3(C)C1C2C (stereo not given in full),-7.0%,-0.7%,nt
CCOC(=O)CN(Cc1sccc1C)C(=O)Nc1ccc(OC)cc1OC,-2.1%,6.1%,96.1
O=C1OCCC1Sc1nnc(-c2cccs2)n1Cc1ccccc1 (stereo not given),-10.4%,20µM*,55.2
COC(=O)c1ccc2c(c1O)C(=O)c1ccccc1C2=O,-17.1%,10.8%,-28.2
Cc1cc(SCC(=O)Nc2cccc(S(=O)(=O)N3CCOCC3)c2)nc2ccccc12,nt,-9.5%,nt
O=C(Nc1nc2ccccc2s1)c1ccc(OCC2CCCO2)cc1 (stereo not given),nt,?,25.0
Cc1cccc(C(=O)NC2CC3CCCC(C2)N3C(=O)NC2CCCCC2)c1 (stereo not given),-1.4%,5.7%,?

# Screens as filed in PubChem BioAssay.
